Screening data deposited in PubChem by The Scripps Research Institute Molecular Screening Center.
CHO-K1 Ca antag = M1 antagonist counterscreen hit in parental CHO-K1 cells; ATP-induced calcium, Fluo-8 fluorescence; inhibition, % at 3 µM; actives 0.6% (n = 360,000);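 active = inhibition above a per-plate cutoff, the plate's mean sample inhibition plus 3 SD, cut at about 24% in these data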;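 note: 0% = DMSO plus EC80 ATP and 100% = DMSO alone without ATP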
CHO-K1 Ca PAM = counter-screen for M1 PAMs: effect in parental CHO-K1 cells | ATP EC20, Fluo-8 calcium fluorescence; 0% at ATP EC20, 100% at ATP max | activation, % at 3 µM | actives 0.02% (n = 360,000);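 active = activation above the run cutoff, the mean activation of all test compounds plus 3 SD, cut at about 40% in these data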;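 note: peak over basal fluorescence ratio in a 140 s read after ATP addition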
CHRM1 agonist = activates human CHRM1 receptor; CHO-K1 hM1, Fluo-8 calcium fluorescence, agonist mode; 0% DMSO, 100% acetylcholine EC100; actives 0.33% (n = 360,000); P11229; activation, % at 3 µM;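 active = activation above the run's mean compound activation plus 3 SD, cut at about 16% in these data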;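 note: peak over basal fluorescence ratio within a 140 s kinetic read after compound addition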
Target sequence (P11229 whole entry, looked up): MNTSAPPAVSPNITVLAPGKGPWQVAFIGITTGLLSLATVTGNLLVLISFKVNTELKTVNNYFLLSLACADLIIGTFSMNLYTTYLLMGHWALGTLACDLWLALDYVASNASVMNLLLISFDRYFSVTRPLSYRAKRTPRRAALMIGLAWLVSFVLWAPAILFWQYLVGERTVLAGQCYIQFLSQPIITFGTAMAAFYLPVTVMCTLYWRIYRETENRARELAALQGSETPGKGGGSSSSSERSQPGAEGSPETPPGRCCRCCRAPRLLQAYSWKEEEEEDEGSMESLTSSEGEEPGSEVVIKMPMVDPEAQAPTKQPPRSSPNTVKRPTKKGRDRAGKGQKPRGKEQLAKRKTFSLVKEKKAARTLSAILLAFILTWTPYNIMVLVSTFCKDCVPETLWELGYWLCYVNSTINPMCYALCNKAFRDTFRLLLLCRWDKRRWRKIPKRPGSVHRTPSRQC
CHO-K1 Ca ag = M1 agonist counterscreen hit in parental CHO-K1 cells. activation, % at 3 µM. actives 0.48% (n = 360,000). Fluo-8 calcium fluorescence; scaled to maximal ATP response, vehicle zero. AID 602248; in the data active = activation above about 15%;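 note: untransfected CHO-K1 host cells lacking M1 receptor as counterscreen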
CHRM1 antagonist = human CHRM1 antagonism; P11229; CHO-K1 hM1, Fluo-8 calcium fluorescence, ACh EC80 antagonist; inhibition, % at 3 µM; actives 1.3% (n = 360,000);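 active = percent inhibition above its own plate's cutoff, namely the mean of that plate's compound wells plus 3 SD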;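 note: peak over basal fluorescence ratio during 140 s after agonist addition; 0% = ACh EC80 plus DMSO and 100% = DMSO alone without agonist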
M1 PAM = potentiates human M1 receptor response to acetylcholine | CHO-K1 hM1, Fluo-8 calcium fluorescence, ACh EC20; 0% = ACh EC20, 100% = maximal ACh | activation, % at 3 µM | actives 0.088% (n = 360,000) | AID 588819; in the data active = activation above about 19%, passing the limit was not always enough
* hit, by the source's call; . = not tested or not shown; ! = a repeat was not active. Sampled rows, rich in hits. Any-hit rate of the full collection: about 2.3%.

SMILES | CHO-K1 Ca antag | CHO-K1 Ca PAM | CHRM1 agonist | CHO-K1 Ca ag | CHRM1 antagonist | M1 PAM
CC(NC(=O)Nc1ccc(Cl)c(Cl)c1)C(c1ccccc1)N1CCOCC1 (stereo not drawn) | 14 | 10 | 30* | 38* | 10 | 3
COc1cc(NS(=O)(=O)c2ccc(NC(=S)NC(=O)c3ccco3)cc2)ncn1 | 19 | 4 | -6 | 18* | 4 | -2
COc1cc(C(=O)NCCOc2cc(C)ccc2C(C)C)cc(OC)c1OC | 23 | -3 | 8 | 16* | 15 | -9
O=C(CN1CCN(Cc2ccccc2Cl)CC1)N/N=C/c1ccco1 | 1 | 10 | -5 | 17* | -1 | 2
Cc1ncc(CN2CCCC(C(=O)Nc3ccc(-c4cscn4)cc3)C2)cn1 (stereo not drawn) | 2 | 2 | 1 | 0 | -13 | 10
Cc1ccc(NC(=O)COC(=O)c2cccc(C)c2[N+](=O)[O-])cc1S(=O)(=O)N1CCCCC1 | 3 | -2 | -2 | 9 | 28* | -12
CN(C)c1cccc2c(S(=O)(=O)NC(=O)[C@H]3O[C@@H](n4cnc5c(N)ncnc54)[C@H](O)[C@@H]3O)cccc12 | -16 | 14 | -2 | 0 | -34 | 3
Nc1nc(SCC(=O)Nc2c(Br)cc([N+](=O)[O-])cc2Br)n[nH]1 | 29* | -1 | -6 | 0 | 1 | 0
CCCCNc1c(-c2ccc(OC)c(SC(C)CC)c2)nc2ccc(C)cn12 (stereo not drawn) | -2 | -17 | -6 | 3 | 37* | -22
COc1ccc(C(=O)N/N=C/c2sc3ccccc3c2O)cc1 | -2 | 14 | 6 | 9 | -3 | -3
Cc1c(NC(=O)Nc2ccc(Cl)c(Cl)c2)c(=O)n(-c2ccccc2)n1C | 20 | 1 | -3 | 5 | 40* | -2
OCCC1CN(Cc2nc(-c3ccccc3)cs2)CCN1C1CCCC1 (stereo not drawn) | -6 | 12 | -7 | 0 | 45* | -24
Cc1ccc(Cc2nc3ccccc3[nH]2)cc1 | -9 | 12 | -1 | 1 | 1 | 6
CN(C)CC/C=C1/c2ccccc2COc2ccc(CC(=O)O)cc21 | 6 | -9 | -9 | 0 | -2 | -9
COc1ccc(NC(=O)COc2cccnc2[N+](=O)[O-])cc1OC | -29 | 18 | -6 | 2 | -7 | 7
CCN1C(=O)[C@H]2[C@@H](c3ccc(OC)cc3)N[C@]3(CCCN(Cc4ccc(C)cc4)C3=O)[C@H]2C1=O | -5 | 2 | -1 | 0 | -7 | 7
C[C@@H]1CN([C@@H](C)CO)C(=O)c2cc(Br)cnc2O[C@H]1CN(C)C(=O)Cc1cccnc1 | -20 | 25 | -4 | 1 | -6 | 8
O=C(CC(c1ccccc1O)N1CCCCC1)N1CCCCC1 (stereo not drawn) | -1 | -2 | -6 | 0 | 70* | -23
COC(=O)c1ccccc1NC(=O)NCc1ccncc1 | 6 | 20 | -6 | 16* | -3 | 7
CCOC(=O)N1CCC(NC(=O)c2cc(C(=O)NCc3ccc(F)cc3)ccc2CO)CC1 | 6 | -1 | -2 | -1 | 0 | 3
COc1ccccc1OCCn1cc(C(=O)c2ccco2)c2ccccc21 | -4 | -7 | 4 | 20* | 20 | -6
O=C(C1CCN(S(=O)(=O)c2cccc3nsnc23)CC1)N1CC=C(c2ccccc2)CC1 | 9 | -8 | 0 | 4 | 14 | -8
Cc1ccccc1NC(=O)N1CCCC(c2nc(-c3ccc(F)cc3)no2)C1 (stereo not drawn) | -9 | 5 | -6 | 4 | -6 | -4
CCN(CC)C(=O)C1=C(C)N(Cc2ccc(F)cc2)C(=O)C(CC(=O)NCC2CCCCC2)C1 (stereo not drawn) | -19 | 12 | -7 | -1 | -13 | 8
CCC1(c2ccc(F)cc2)NC(=O)N(CC(=O)Nc2cccnc2Cl)C1=O (stereo not drawn) | -3 | -28 | 17* | 9 | -5 | 6
SMILES | CHO-K1 Ca antag | CHO-K1 Ca PAM | CHRM1 agonist | CHO-K1 Ca ag | CHRM1 antagonist | M1 PAM
CN1CCCN(C(=O)CC(c2ccccc2)c2ccccc2)CC1 | 2 | 0 | -12 | 0 | 99* | -31
O=C(OCC(=O)N(Cc1ccccc1)Cc1ccccc1)c1ccccc1NCCO | 10 | -4 | 0 | 6 | 21* | -8
Brc1ccc(-c2nn3c(-c4ccco4)nnc3s2)o1 | 25* | -6 | -7 | 0 | -7 | 7
Cc1ccc(NS(=O)(=O)c2cccc(C(=O)NCC(c3ccco3)N3CCCC3)c2)cc1 (stereo not drawn) | -1 | -14 | -3 | 2 | -9 | 10
COc1ccc(S(=O)(=O)N2CCCC2CNC(=O)C(=O)NC2CCCC2)cc1 (stereo not drawn) | -8 | 10 | -2 | 1 | -23 | 10
O=C(NCc1ccccc1)c1ccc(CN2CCC(Cc3ccccc3)CC2)cc1 | 17 | 8 | 4 | 27* | 25 | -17
Nc1c2c(nc3sc4c(c13)CCCCC4)CCCCC2 | 2 | 1 | -6 | 8 | 51* | -24
O=C(Cc1ccccc1)N1CCc2ccccc21 | -5 | 14 | -7 | 0 | -5 | 8
O=S(=O)(c1ccc(Cl)c(S(=O)(=O)N2CCCC2)c1)N1CCCC1 | -13 | 8 | -5 | 2 | 38* | -2
Nc1c(C(=O)CSc2n[nH]c(-c3ccccc3)n2)c(=O)[nH]c(=O)n1C1CC1 | -1 | 1 | 2 | 0 | -27 | 29*
Cc1cccc(NC(=O)C(C)N2C(=O)c3ccccc3S2(=O)=O)n1 (stereo not drawn) | 28* | -26 | -1 | 0 | 28* | -12
Cc1ccc(S(=O)(=O)n2c(N)nc3cc(C)c(C)cc32)cc1 | -3 | -4 | -11 | 0 | 20* | -20
O=C(Nc1cccc(Cl)c1)OCCOCCOC(=O)Nc1cccc(Cl)c1 | -11 | 5 | -2 | 1 | 5 | -5
CC[C@@H]1CC2=C(C(=O)OC(C)(C)O2)[C@H](c2ccc(Cl)cc2)O1 | -11 | 12 | -5 | 0 | -19 | 2
CCOC(=O)C1=CCC(c2cccn2C(=O)OC(C)(C)C)N(S(=O)(=O)c2ccc(C)cc2)C1 (stereo not drawn) | 0 | 17 | -4 | 1 | -7 | 4
C=CCc1cc(Cl)ccc1OCCN(C)C | -16 | 28 | -7 | 2 | 25* | -19
Cn1c(CCN2CCN(c3ccccn3)CC2)nc2cc(NS(=O)(=O)c3ccc(Cl)cc3)ccc21 | 9 | -9 | -1 | 7 | 98* | -24
O=C1NC[C@@H](CCCCN2C[C@H](Cc3ccc(O)cc3)N(CCc3ccccc3)C(=O)C2=O)N(CC2CCCCC2)C1=O | -11 | 10 | . | 2 | . | .
Cc1noc(C)c1-c1ccc(C(=O)NCCC(F)(F)F)c2occc12 | -2 | 7 | -2 | 0 | -5 | 4
O=C(c1ccc2c(c1)OCO2)C1CCCN(Cc2c(F)ccc(F)c2F)C1 (stereo not drawn) | -19 | 10 | -6 | -1 | 88* | -24
CCN1C(=O)[C@H]2[C@@H](c3ccc(C)cc3)N[C@]3(CCCN(Cc4ccc(Cl)cc4)C3=O)[C@H]2C1=O | -1 | 9 | -5 | 0 | -4 | -1
